Screening results: PubChem, National Center for Advancing Translational Sciences (NCATS)
Rows were chosen to be rich in hits. Some 0.36% of all compounds tested hit in one or more screens of this group.
CXXC DNA block = blocks binding of human MLL CXXC domain to DNA; Q03164; MLL-CXXC / FITC-HOXA9 DNA fluorescence polarization; Potency, µM (titrated, usually from 115 µM), without a hit: at the top dose activity change, negative = inhibition, actives largely listed as inhibitors; 0.037% of 290,000 active; AID 2662; active means well fitted inhibition curve with a large enough effect in the polarisation, with a control signal flat, not every such curve was filed as active; inconclusive means small, poorly fitted or top-dose-only effect, or effect the other way, or a change in a side signal; inactive means no such curve, though single readings can be large or run the other way; the % refers to the polarisation; further: potency means the concentration at half of the fitted maximal effect
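Steps: dispense CXXC domain solution (7 uM) → pin compounds or unlabeled HOX-A9 DNA control → 5 min ambient → add FLSN-HOX-A9 solution (50 nM) → spin → 30 min ambient → fluorescence polarization. Tris pH 7.5/NaCl/DTT/BSA buffer.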
TR SRC2 fluor cs = alters Texas Red total fluorescence, flagging assay interference; TRb/SRC2 Texas Red total fluorescence interference; Potency, µM (titrated, usually from 106 µM), for inactives: top-dose fluorescence change, negative = quenching; 0.29% of 280,000 active; AID 1479; active means well fitted curve in either direction with a large enough effect; inconclusive means small, poorly fitted or top-dose-only effect; further: potency means the concentration at half of the fitted maximal effect; on the % scale 0 is the no-effect control and ±100 the full control effect
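Human TRb ligand-binding domain at 0.6 uM with 20 nM Texas Red SRC2 peptide in Tris buffer containing 1 uM T3 and 5% DMSO, incubated with compound 5 h at ambient temperature. Total fluorescence (555/632 nm) calculated as parallel + 2 × perpendicular.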
TRb SRC2 PPI = TRbeta-SRC2 interaction inhibition. P10828. TRbeta-SRC2 peptide binding, fluorescence polarization; receptor liganded with 1 µM T3. Potency, µM (top dose mostly 106 µM), for inactives: at the top dose activity change, negative = inhibition, usual class: inhibitors. 0.065% of 280,000 active;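 further: potency means the concentration at half of the fitted maximal effect; plate controls were bound peptide for no effect and peptide without receptor for full effect; nearly all actives have a fitted effect of over 50% in size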
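Human TRb ligand-binding domain (0.6 uM) is mixed with 20 nM Texas Red SRC2 peptide and 1 uM T3; after compound addition and 5 hr at ambient temperature, polarization is measured and normalized to unbound and bound controls.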
Menin MLL FP TR = inhibitors of human menin-MLL interaction, mutant MLL peptide; O00255; Menin + Texas Red MLL mutant peptide, fluorescence polarization; Potency, µM (doses to about 61.6 µM), without a hit: at the highest dose FP activity change, negative = inhibition, usual class: inhibitors; 0.23% of 270,000 active; active means well fitted inhibition curve with a large enough effect in the polarisation, with a control signal flat, not every such curve was filed as active; inconclusive means small, poorly fitted or top-dose-only effect, or effect the other way, or a change in a side signal; inactive means no such curve, though single readings can be large or run the other way; the % refers to the polarisation; further: potency means the concentration at half of the fitted maximal effect; % of control where 0% means no effect
Menin MLL FP FL = inhibitors of human menin-MLL interaction, wild-type MLL peptide; FP activity change, % at 61.4 µM; 290,000 tested, under 10 active; AID 1766; Fluorescence polarization, fluorescein-MLL peptide displacement from menin; active means well fitted curve in the direction sought with a large enough effect in the polarisation, not every such curve was filed as active; inconclusive means small, poorly fitted or top-dose-only effect, or effect the other way, or a change in a side signal; inactive means no such curve, though single readings can be large or run the other way; the % refers to the polarisation; further: % of control where 0% means no effect
MLL CXXC FP-Fl = inhibitors of human MLL CXXC domain-DNA interaction. MLL CXXC-DNA binding, fluorescein FP. 70% of 200 active. AID 624160. Potency, µM (series often up to 345 µM), for the others: at the highest dose activity change, negative = inhibition, hits mostly inhibitors. shares compounds with CXXC DNA block; further: potency means the concentration at half of the fitted maximal effect; nearly all actives have a fitted effect of over 80% in size
MLL CXXC TxRed = disrupts human MLL CXXC domain binding to DNA, Texas Red; AID 624161; Potency, µM (top dose mostly 345 µM), for inactives: top-dose activity change, negative = inhibition, most hits filed as inhibitors; shares compounds with CXXC DNA block; MLL CXXC-DNA binding, Texas Red fluorescence polarization; 40% of 200 active; further: potency means the concentration at half of the fitted maximal effect; on the % scale 0 is the no-effect control and ±100 the full control effect; nearly all actives have a fitted effect of over 75% in size
MLL CXXC TRF = MLL CXXC-DNA interaction inhibition, HTRF readout | shares compounds with CXXC DNA block | MLL CXXC-DNA binding, HTRF, biochemical | Potency, µM (highest dose often 172 µM), for inactives: at the highest dose activity change, negative = inhibition, actives largely listed as inhibitors | 30% of 210 active; further: on the % scale 0 is the no-effect control and ±100 the full control effect; nearly all actives have a fitted effect of over 80% in size
An asterisk follows results filed as active; u = inconclusive; x = no result shown; ! = not active in a repeat; [ ] = another dose, or the depositor's remark. Unless noted, the call rests on the fitted dose curve; in most records, active means well fitted curve in the direction sought with a large enough effect; inconclusive means small, poorly fitted or top-dose-only effect, or another doubt; inactive means no such curve, though single readings can be large; an effect the other way counts as inactive or inconclusive.

SMILES	CXXC DNA block	TR SRC2 fluor cs	TRb SRC2 PPI	Menin MLL FP TR	Menin MLL FP FL	MLL CXXC FP-Fl	MLL CXXC TxRed	MLL CXXC TRF
O=C(CSc1nc(=O)[nH]c2c1CCC2)NCc1ccccc1Cl	x	0.2%	0.4%	x	x	x	x	x
Cn1c(SCC(=O)NCc2ccco2)nnc1-c1ccccc1	2.7%	1.6%	6.1%	-2.6%	1.5	x	x	x
COc1cc(/C=C2/C(=O)NN(c3ccc(F)cc3)C2=O)cc(Cl)c1O	-1.4%	x	x	u	u	x	x	x
O=C(CSc1nc2ccccc2c(=O)n1Cc1ccc(F)cc1)NCc1cccs1	7.94µM*	2.4%	5.0%	9.6%	3.2	1.7%	47.9%	0.9%
Cn1cc(-c2nc3cncnc3n(CCN)c2=O)c2ccccc21	x	x	x	-0.1%	5.7	x	x	x
C=Cc1c(C)c2cc3[nH]c(cc4nc(cc5nc(cc1[nH]2)C(C)=C5CCC(=O)O)C(CCC(=O)O)=C4C)c(C)c3C=C	20µM*!	15.8µM*[fluorescent]	17.8µM*	u	-1.8	u	44.8µM*	38.5µM*
O=C(O)CCN1C(=O)/C(=C\c2ccc(-c3nc4ccccc4s3)o2)SC1=S	u	-1.3%	-2.4%	27.8%	u	71.1µM*	50.3µM*	24.3µM*
COC(=O)c1ccccc1NC1=C/C(=N\S(=O)(=O)c2ccc(C(=O)O)cc2)c2ccccc2C1=O	15.8µM*	x	x	x	x	5.03µM*	142µM*	-72.3%
O=c1c(Cl)c2oc3ccccc3nc-2c2ccccc12	31.6µM*	-1.7%	-3.4%	u	u	113µM*	u	39.6%
CCc1cccc(NC(=O)CSC2=NS(=O)(=O)c3ccccc32)c1	31.6µM*	-4.5%	-11.3%	-10.5%	2.8	89.5µM*	113µM*	15.3µM*
CCCCCC1=C2CNC(Cc3ccccc3)(C(=O)OC)C=C2C(C)C1=O (configuration not stated)	x	-3.4%	4.7%	-19.5%	-2.9	x	x	x
CN(C)C1=C(Cl)C(=O)N(c2ccc(Cl)c(Cl)c2)C1=O	u	-2.4%	-0.4%	x	-19.2	179µM*	43.7%	u
Nc1nc2c(s1)CCc1c-2cnn1-c1ccccc1	31.6µM*	u	u	-18.0%	-0.8	u	u	30.6µM*
N#C/C(=C\c1cccs1)C(=O)c1ccccc1Cl	22.4µM*	0.8%	17.2%	x	6.1	17.9µM*	71.1µM*	u
C=Cc1ccc(Cn2c(C(=O)O)c(CNCc3ccc(F)cc3)c3ccc(C)cc32)cc1	x	-3.2%	-1.7%	x	x	x	x	x
Cc1ccsc1C=C1C(=O)c2ccccc2C1=O	u	-7.7%	-1.7%	u	0.2	10µM*	-4.2%	13.8%
Cc1ccc(SCCc2cc[n+](CC(=O)c3ccccc3)cc2)cc1	4.5%	0.0%	5.8%	-14.5%	-2.2	x	x	x
Cc1nc(-c2ccc(F)cc2)sc1CCNC(=O)C(=O)Nc1ccc2c(c1)OCO2	x	0.3%	0.2%	x	x	x	x	x
COC(=O)c1cc(NC(=O)[C@H](CCS(C)(=O)=O)N2Cc3ccccc3C2=O)cc(C(=O)OC)c1	x	u	-0.9%	x	x	x	x	x
CC(C)Cn1c(SCC(=O)NCc2ccco2)nnc1-c1ccncc1	u	-2.1%	-8.4%	5.4%	-0.2	1.59µM*	-5.2%	-0.3%
COc1ccc(NC(=O)CC2C(=O)N(c3ccc(F)cc3)C(=O)N2Cc2ccco2)cc1 (configuration not stated)	x	-2.6%	4.4%	x	x	x	x	x
Cc1ccc2cc(C#N)c(SCC(=O)NNC(=O)Cc3ccccc3)nc2c1	6.5%	-0.1%	8.5%	u	9.2	x	x	x
Cc1nn(C)c(C)c1CN(C)C(=O)C1c2ccccc2Oc2ccccc21	31.6µM*	5.6%	-20.2%	-1.4%	-1.4	126µM*	u	-1.2%
Cc1cc(-c2ccccc2)c2c3c(cn2n1)c(=O)n(C)c(=O)n3C	3.0%	-0.1%	1.2%	-5.6%	0.8	x	x	x
NS(=O)(=O)c1ccc(NC(=O)c2c(Cl)cccc2Cl)cc1	u	-0.7%[53 µM]	6.3%[53 µM]	3.0%	4.1	u	u	-7.4%
SMILES	CXXC DNA block	TR SRC2 fluor cs	TRb SRC2 PPI	Menin MLL FP TR	Menin MLL FP FL	MLL CXXC FP-Fl	MLL CXXC TxRed	MLL CXXC TRF
CCCCCCCOC(=O)c1ccccc1C(=O)OCCCCCCC	x	-6.2%[201 µM]	1.9%[201 µM]	x	x	x	x	x
COC(=O)CC1c2ccccc2C=C(C)N1C(=O)OC (configuration not stated)	x	-1.5%	-0.4%	-11.2%	-5.0	x	x	x
Cc1ccc(CN(Cc2ccco2)C(=O)c2oc3ccc(C)cc3c2C)cc1	x	4.3%	0.2%	x	x	x	x	x
CC1=C(C(=O)Nc2ccc(C)cc2C)C(c2ccccc2)n2nc(SCC(=O)c3ccc(C)cc3)nc2N1 (configuration not stated)	x	-0.1%	-9.7%	x	x	x	x	x
COCCCNC(=O)c1ccc2c3c(onc13)-c1ccccc1C2=O	-26.3%	8.5%	-13.3%	x	u	x	x	x
O=C(Nc1cccc(C(=O)Nc2ccc(S(=O)(=O)O)c3cc(S(=O)(=O)O)cc(S(=O)(=O)O)c23)c1)Nc1cccc(C(=O)Nc2ccc(S(=O)(=O)O)c3cc(S(=O)(=O)O)cc(S(=O)(=O)O)c23)c1	15.8µM*	-16.5%	-0.1%	20.8%	u	28.3µM*	100µM*	38.5µM*
CN(C)CCOc1nc(-c2ccccc2)nc2c1oc1ccccc12	35.5µM*	-6.4%	1.8%	-10.7%	3.3	126µM*	u	-8.8%
COc1cccc(/C=C2/C(=O)NN(c3ccc(Br)cc3)C2=O)c1O	u	x	x	u	-0.9	100µM*	u	-4.8%
CCSc1nnc(NC(=O)c2nc(S(=O)(=O)Cc3ccc(F)cc3)ncc2Cl)s1	u	x	x	x	x	22.5µM*	100µM*	9.68µM*
Oc1ccc(N=Nc2c(O)ccc3ccccc23)cc1	u	-1.3%	10.4%	u	0.7	x	x	x
COc1ccccc1NC(=O)CCCCCN1C(=O)c2cccc([N+](=O)[O-])c2C1=O	-10.7%	x	x	-1.3%	-2.8	x	x	x
O=C(NCc1ccccc1Cl)c1cnc(N2CCOCC2)c2ccccc12	x	3.6%	0.0%	x	x	x	x	x
CCc1ccc(S(=O)(=O)/N=C2\C=C(Nc3ccc(C(=O)O)cc3)C(=O)c3ccccc32)cc1	12.6µM*	x	x	u	-13.2	40µM*	u	157.7%
